Laboratory results: PubChem BioAssay (EPA / NIEHS)
Activity calls are given as the source filed them. The calls were made as follows: active = hit-call score of the fitted dose curve at least 0.9, where 1 is the maximum; inactive = score below 0.9.

Experiment: IUF_NPC1a_proliferation_area_72hr: Leibniz Research Institute for Environmental Medicine (IUF) 72-hour Neural Progenitor Cell Proliferation Area Assay (NPC1a) (AID 2284208)
Procedure, shortened: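 Proliferation read as increase in sphere area by phase-contrast imaging over 72 h continuous compound exposure (no renewal) of hNPC spheres grown with EGF/FGF at 37C, 5% CO2. Growth-factor withdrawal served as positive control; DMSO as baseline.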

Row | Compound | outcome | AC50
1 | Cc1cc(C(F)(C(F)(F)F)C(F)(F)F)ccc1NC(=O)c1cccc(I)c1C(=O)NC(C)(C)CS(C)(=O)=O | inactive | 
2 | CCOCn1c(-c2ccc(Cl)cc2)c(C#N)c(Br)c1C(F)(F)F |  | 26.3 µM (active)
3 | CC1(C)[C@H](C(=O)O[C@H](C#N)c2cccc(Oc3ccccc3)c2)[C@@H]1/C=C(\Cl)C(F)(F)F | inactive | 
4 | CNC(=O)CSP(=O)(OC)OC | inactive | 
5 | CS(=O)(=O)c1ccc(C(=O)C2C(=O)CCCC2=O)c(Cl)c1COCC(F)(F)F | inactive | 
6 | CC(C)[C@@H](Nc1ccc(C(F)(F)F)cc1Cl)C(=O)OC(C#N)c1cccc(Oc2ccccc2)c1 (some centres not stated) | inactive | 
7 | Cc1ccccc1OP(=O)(Oc1ccccc1C)Oc1ccccc1C | inactive | 
8 | O=S1OC[C@@H]2[C@H](CO1)[C@]1(Cl)C(Cl)=C(Cl)[C@@]2(Cl)C1(Cl)Cl (some centres not stated) | inactive | 
9 | OC(Cc1ccccc1Cl)(Cn1[nH]cnc1=S)C1(Cl)CC1 (configuration not stated) | inactive | 

Experiment: IUF_NPC1_viability_72hr: Viability Assessment at 72 hours in the Leibniz Research Institute for Environmental Medicine (IUF) Neural Progenitor Cell Proliferation Assay (NPC1) (AID 2284209)
Procedure, shortened: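 Human fetal-cortex neural progenitor spheres (0.25–0.35 mm, one per well) grown in EGF/FGF proliferation medium at 37C, pH 7.2-7.6, exposed 72 h without renewal; viability read as alamar blue resazurin-to-resorufin fluorescence relative to DMSO.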

Row | Compound | outcome | AC50
10 | Cc1cc(C(F)(C(F)(F)F)C(F)(F)F)ccc1NC(=O)c1cccc(I)c1C(=O)NC(C)(C)CS(C)(=O)=O | inactive | 
11 | CCOCn1c(-c2ccc(Cl)cc2)c(C#N)c(Br)c1C(F)(F)F |  | 26.8 µM (active)
12 | CC1(C)[C@H](C(=O)O[C@H](C#N)c2cccc(Oc3ccccc3)c2)[C@@H]1/C=C(\Cl)C(F)(F)F | inactive | 
13 | CNC(=O)CSP(=O)(OC)OC | inactive | 
14 | CS(=O)(=O)c1ccc(C(=O)C2C(=O)CCCC2=O)c(Cl)c1COCC(F)(F)F | inactive | 
15 | CC(C)[C@@H](Nc1ccc(C(F)(F)F)cc1Cl)C(=O)OC(C#N)c1cccc(Oc2ccccc2)c1 (some centres not stated) | inactive | 
16 | Cc1ccccc1OP(=O)(Oc1ccccc1C)Oc1ccccc1C | inactive | 
17 | O=S1OC[C@@H]2[C@H](CO1)[C@]1(Cl)C(Cl)=C(Cl)[C@@]2(Cl)C1(Cl)Cl (some centres not stated) |  | 2.59 µM (active)
18 | OC(Cc1ccccc1Cl)(Cn1[nH]cnc1=S)C1(Cl)CC1 (configuration not stated) | inactive | 

Experiment: CCTE_Mundy_HCI_Cortical_Synap_Neur_Matur_NeuriteSpotCountPerNeuriteLength: CCTE's Synaptogenesis and Neurite Maturation Assay in rat cortical cells for Neurite Spot Count per Neurite Length, Mundy Lab (AID 2284210)
Procedure, shortened: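 Primary rat cortical neurons, compound exposure DIV 7–12, 288.33 h endpoint. Hoechst, anti-MAP2 and anti-synaptophysin labelling; neurite-associated puncta per neurite length scored by automated imaging relative to DMSO controls.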

Row | Compound | outcome | AC50
19 | NC(=O)c1ccc(N)nc1 | inactive | 
20 | Cc1cc(C(F)(C(F)(F)F)C(F)(F)F)ccc1NC(=O)c1cccc(I)c1C(=O)NC(C)(C)CS(C)(=O)=O | inactive | 
21 | CCOCn1c(-c2ccc(Cl)cc2)c(C#N)c(Br)c1C(F)(F)F |  | 22.7 µM (active)
22 | CC1(C)[C@H](C(=O)O[C@H](C#N)c2cccc(Oc3ccccc3)c2)[C@@H]1/C=C(\Cl)C(F)(F)F |  | 4.59 µM (active)
23 | CNC(=O)CSP(=O)(OC)OC | inactive | 
24 | CS(=O)(=O)c1ccc(C(=O)C2C(=O)CCCC2=O)c(Cl)c1COCC(F)(F)F | inactive | 
25 | CC(C)[C@@H](Nc1ccc(C(F)(F)F)cc1Cl)C(=O)OC(C#N)c1cccc(Oc2ccccc2)c1 (some centres not stated) | inactive | 
26 | Cc1ccccc1OP(=O)(Oc1ccccc1C)Oc1ccccc1C | inactive | 
27 | OC(Cc1ccccc1Cl)(Cn1[nH]cnc1=S)C1(Cl)CC1 (configuration not stated) |  | 80.4 µM (active)
